# Screening results as filed in PubChem BioAssay.
# FLuc inh: blocks purified firefly luciferase enzyme activity | P08659 | purified P. pyralis luciferase, luminescence, biochemical | Potency, µM (titrated, usually from 115 µM), hits mostly inhibitors | hit rate 2.5% among 76,000 | AID 1347043; also: % is scaled to controls: 0 for no effect and ±100 for the full control effect; nearly all actives have a fitted effect of over 65% in size
#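 Inhibitors were tested against purified firefly luciferase in a biochemical, low-substrate format (both substrates at 10uM) and luminescence measured with a CCD imager.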
# GPT2 inhibitor: GPT2 alanine aminotransferase inhibition; Q8TD30; Recombinant GPT2, coupled pyruvate oxidase/HRP Amplex Red fluorescence; Potency, µM (doses to about 57.7 µM), for inactives: at the highest dose activity change, negative = inhibition, usual class: inhibitors; hit rate 0.25% among 100,000; AID 1671188; also: % is scaled to controls: 0 for no effect and ±100 for the full control effect; nearly all actives have a fitted effect of over 60% in size
#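 Fluorescence read-out: pyruvate from GPT2 turnover coupled to pyruvate oxidase, HRP and Amplex Red (0.2mM ThPP, 0.2U/mL PO and HRP, 50uM Amplex final). Substrates 250uM a-KG, 2mM L-alanine; enzyme 10ng/uL; 30 min RT.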
# HEK293 tox: kills HEK 293 cells; Potency, µM (series often up to 115 µM), inactives show at the highest dose activity change, negative = cytotoxicity, most hits filed as inhibitors; AID 1345083; hit rate 6.6% among 94,000; HEK 293 viability, ATP luminescence (CellTiter-Glo), 48-72 h; also: % is scaled to controls: 0 for no effect and ±100 for the full control effect; nearly all actives have a fitted effect of over 60% in size
#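 Cells seeded first (HEK 293, 250 cells/well), then compound added by pintool. Incubation ran 48 or 72 hr at 37 degree Celsius. CellTiter-Glo was added and luminescence imaged after 10 min at room temperature.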
# 3T3 cytotox: kills NIH 3T3 cells; Potency, µM (highest dose often 96.7 µM), for inactives: at the top dose activity change, negative = cytotoxicity, usual class: inhibitors; hit rate 4.3% among 94,000; NIH 3T3 viability, CellTiter-Glo ATP luminescence, 48-72 h; also: % is scaled to controls: 0 for no effect and ±100 for the full control effect; nearly all actives have a fitted effect of over 55% in size
#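 Cytotoxicity was measured by CellTiter-Glo ATP luminescence after 48 or 72 h compound exposure at 37 °C. Mouse NIH 3T3 fibroblasts were seeded at 400 cells/well and dosed by 23 nL pin transfer.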
# hNpr1 antagonist: blocks ANP-stimulated signaling of human Npr1 receptor; P16066; HEK293 hNpr1 GloSensor cGMP, ANP-stimulated luminescence; Potency, µM (series often up to 46.3 µM), inactives show at the top dose activity change, negative = inhibition, usual class: inhibitors; hit rate 1.6% among 76,000; calls by dose curve; also: % is scaled to controls: 0 for no effect and ±100 for the full control effect; nearly all actives have a fitted effect of over 60% in size
# Target sequence (P16066 whole entry, looked up): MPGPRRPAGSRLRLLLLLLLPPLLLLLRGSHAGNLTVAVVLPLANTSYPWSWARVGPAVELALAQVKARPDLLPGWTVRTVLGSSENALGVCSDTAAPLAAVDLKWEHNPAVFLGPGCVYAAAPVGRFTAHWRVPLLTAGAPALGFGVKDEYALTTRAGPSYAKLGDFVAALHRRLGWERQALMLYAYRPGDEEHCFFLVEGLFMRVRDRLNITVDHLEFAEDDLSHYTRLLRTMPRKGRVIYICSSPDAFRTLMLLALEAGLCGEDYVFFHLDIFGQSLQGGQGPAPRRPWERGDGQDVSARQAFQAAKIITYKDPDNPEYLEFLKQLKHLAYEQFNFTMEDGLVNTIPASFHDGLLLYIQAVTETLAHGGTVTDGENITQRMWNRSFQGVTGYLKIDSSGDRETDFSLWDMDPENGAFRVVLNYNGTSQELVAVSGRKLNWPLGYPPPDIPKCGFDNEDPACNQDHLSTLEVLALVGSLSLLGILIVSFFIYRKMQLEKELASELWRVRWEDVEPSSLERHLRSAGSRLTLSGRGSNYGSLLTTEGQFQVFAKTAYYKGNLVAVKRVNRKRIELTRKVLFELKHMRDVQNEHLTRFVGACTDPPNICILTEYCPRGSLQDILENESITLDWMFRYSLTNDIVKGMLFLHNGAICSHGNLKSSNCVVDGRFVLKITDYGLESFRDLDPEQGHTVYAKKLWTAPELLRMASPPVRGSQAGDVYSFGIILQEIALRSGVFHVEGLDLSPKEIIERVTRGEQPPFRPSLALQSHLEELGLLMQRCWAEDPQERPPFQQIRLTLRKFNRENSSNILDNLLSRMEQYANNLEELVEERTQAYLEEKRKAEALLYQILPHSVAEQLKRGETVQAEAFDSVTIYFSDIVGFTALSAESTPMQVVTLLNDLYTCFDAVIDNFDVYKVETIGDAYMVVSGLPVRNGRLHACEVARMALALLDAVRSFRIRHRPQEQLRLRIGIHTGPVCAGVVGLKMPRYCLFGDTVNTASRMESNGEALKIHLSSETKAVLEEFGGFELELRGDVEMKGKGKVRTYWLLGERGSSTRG
#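 HEK293 cells stably expressing human Npr1 and cGMP GloSensor pGS-40F, loaded 2 h with 2% GloSensor reagent, given compound 30 min at room temperature. Luminescence read before and 20 min after 0.1 nM hNppA.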
# Npr1 antag conf: confirmation of human Npr1 natriuretic peptide receptor antagonists | hit rate 76% among 1,400 | Potency, µM (titrated, usually from 57.6 µM), for the others: top-dose activity change, negative = inhibition, usual class: inhibitors | shares compounds with hNpr1 antagonist | HEK293 hNpr1 cGMP GloSensor luminescence, ANP-stimulated | AID 1347044; calls by dose curve; also: nearly all actives have a fitted effect of over 70% in size
# Npr2 selectivity: selectivity test of Npr1 antagonists against human Npr2. shares compounds with hNpr1 antagonist. HEK293 hNpr2 GloSensor cGMP luminescence, CNP-stimulated. Potency, µM (series often up to 57.6 µM), for the others: top-dose activity change, negative = inhibition, actives largely listed as inhibitors. hit rate 67% among 1,400. AID 1347046; calls by dose curve; also: nearly all actives have a fitted effect of over 70% in size
# FLuc counter: inhibits firefly luciferase, false Npr1 antagonist flag; AID 1347047; purified FLuc enzyme, luminescence, Km substrate; Potency, µM (top dose mostly 57.6 µM), inactives show at the highest dose activity change, negative = inhibition, usual class: inhibitors; shares compounds with hNpr1 antagonist; hit rate 0.7% among 1,400; also: 0% is about no effect
# GloSensor ctrl: control cell line activity, Npr1 antagonist counter-screen; shares compounds with hNpr1 antagonist; HEK293 GloSensor cGMP, SNP-stimulated, luminescence; Potency, µM (doses to about 57.6 µM), inactives show at the top dose activity change, negative = inhibition, hits mostly inhibitors; hit rate 69% among 1,400; calls by dose curve; also: % is scaled to controls: 0 for no effect and ±100 for the full control effect; nearly all actives have a fitted effect of over 70% in size
# * = called active by the depositor; i = inactive; ? = inconclusive; . = not tested or not shown; ! = a repeat was not active; [ ] = dose if it differs, or a comment. Most compounds without a hit are left out; they make up all but 10% or so of the library. Unless noted, calls follow the shape of the dose curve; as a rule, active = well fitted curve in the direction sought with a large enough effect; inconclusive = small, poorly fitted or top-dose-only effect, or another doubt; inactive = no such curve, though single readings can be large; an effect the other way counts as inactive or inconclusive. Potency is read from the fitted curve at half-maximal effect.
SMILES,FLuc inh,GPT2 inhibitor,HEK293 tox,3T3 cytotox,hNpr1 antagonist,Npr1 antag conf,Npr2 selectivity,FLuc counter,GloSensor ctrl
C[S+](=O)([O-])c1ccc(-c2nnc3ccc(C(=O)NCc4ccccc4)cn23)cc1,.,-10%,-6%,-24%,.,.,.,.,.
COc1ccc(S(=O)(=O)N[C@H]2C[C@@H](c3nc(-c4ccc(OC(F)(F)F)cc4)no3)N(C)C2)cc1,i,?,?,?,11µM*,22µM*,22µM*,-13%,17µM*
O=C(COc1ccc(F)cc1)N1CCOc2ccc(CN3CCc4ccccc4C3)cc2C1,i,i,?,?,?,.,.,.,.
Cc1nc(N2CCC(NC(=O)c3ccc4ccccc4n3)CC2)cc(C(F)(F)F)n1,i,i,45µM*,?,10µM*,14µM*,14µM*,1%,12µM*
Fc1ccc(CN2CCOC[C@H]2c2ncc(-c3ccc(F)cc3)[nH]2)cc1,i,-6%[88.5 µM],?,?,?,?,?,0%[86.2 µM],?
COc1ccc(-c2ccnc(N[C@H]3CO[C@H]4[C@@H]3OC[C@H]4OC(=O)Nc3ccc(C(C)=O)cc3)n2)cc1,i,-1%,?,-32%,10µM*,11µM*,15µM*,1%,9.7µM*
Cc1ccccc1C(=O)N1CCC(C(=O)N2CCCC2c2nc3ccncc3[nH]2)CC1 (configuration not stated),.,3%,-18%,-13%,.,.,.,.,.
Cc1ccc2nc(SCCC(=O)N[C@@H]3C[C@@H]4OCC[C@@H]43)cc(C)c2c1,i,3%,2%,-15%,1%,.,.,.,.
CC(C)c1ccc(N2C(=O)[C@@H]3C[C@@H](NC(=O)C4CCN(c5nccc(C(F)(F)F)n5)CC4)CCN3C2=O)cc1,i,i,?,?,?,?,?,2%,?
COc1ccc(-c2noc(COC(=O)C3=CN(C)S(=O)(=O)N=C3C)n2)cc1,i,i,?,-24%,7.9µM*,12µM*,17µM*,-8%,14µM*
COc1ccc(-c2ccc3ncc(Nc4ccc(CN5CCN(C)CC5)cc4)n3n2)cn1,i,i,?,?,6%[70.6 µM],.,.,.,.
O=C(Nc1cccc(Br)c1)C1CCN(c2cc(C(F)(F)F)ncn2)CC1,i,i,45µM*,?,11µM*,22µM*,22µM*,-1%,24µM*
COC(=O)c1cccc(NC(=S)N[C@H]2CO[C@H]3[C@@H]2OC[C@H]3OC(=O)Nc2cccc(C(F)(F)F)c2)c1,i,2%,45µM*,?,?,27µM*,22µM*,-5%,22µM*
CC(=O)Nc1ccc(C(=O)N2CCC3(CC2)N=C(c2ccc(Cl)cc2)NO3)cc1,i,i,?,-19%,?,22µM*,?,-4%,22µM*
O=C(NC1CCCCC1)C1CCc2nnc(-c3ccccn3)n21 (configuration not stated),.,i,2%[172 µM],4%[138 µM],.,.,.,.,.
COc1ccc(Cl)cc1-c1ccc2c(n1)CN(CCOc1ccccc1)C(=O)CO2,i,-3%[88.5 µM],100µM*,?,22µM*,35µM*,35µM*,1%[86.2 µM],31µM*
O=C(CC1CCCCN(Cc2ccccc2)C1=O)N1CCN(c2ccc(F)cc2)CC1 (configuration not stated),i,i,?,-27%,11µM*,24µM*,22µM*,1%,22µM*
COc1cccc(S(=O)(=O)N2CCC3(CC2)CC(N(C)Cc2ccccc2)CCO3)c1 (configuration not stated),i,i,?,?,?,?,?,3%,?
COC(=O)CNC(=O)c1ccc2oc(-c3cccnc3)nc2c1,.,i,-5%,-23%,.,.,.,.,.
COc1ccc(C(=O)N2CCC3(CC2)CC(c2cccc(C(F)(F)F)c2)=NO3)cc1,i,3%,35µM*!,22µM*!,11µM*,24µM*,27µM*,3%[6.39 µM],?
CN1C[C@@H](NC(=O)CC(C)(C)C)C[C@H]1c1nc(-c2ccc3c(c2)OCO3)no1,i,-8%[88.5 µM],?,?,25µM*,?,?,-3%[86.2 µM],40µM*
COc1cccc(CC(=O)NC2CCN(c3cc(-c4ccc(Cl)cc4)[nH]n3)CC2)c1,i,i,-30%,-24%,?,?,?,-3%,?
O=C(Cc1ccccc1F)N1CC(Oc2ccc(-c3noc(-c4cccnc4)n3)cc2)C1,i,-12%,-43%,-2%,-29%,22µM*,22µM*,-14%,22µM*
COCCNC(=O)c1ccc2nnc(-c3cc[nH]c3)n2c1,.,-7%[88.5 µM],1%[172 µM],-23%[138 µM],.,.,.,.,.
O=C(NCc1ccccc1)C1CC(=O)N(C2CN(S(=O)(=O)c3cccc(F)c3)C2)C1 (configuration not stated),.,i,i,-1%,.,.,.,.,.
SMILES,FLuc inh,GPT2 inhibitor,HEK293 tox,3T3 cytotox,hNpr1 antagonist,Npr1 antag conf,Npr2 selectivity,FLuc counter,GloSensor ctrl
O=C1N(C2CCN(Cc3ccccn3)CC2)C(c2ccncc2)C12CCCCC2 (configuration not stated),i,-15%,i,3%,8%,.,.,.,.
N#Cc1cccnc1N1CCC(CO)(Cc2ccccc2C(F)(F)F)CC1,i,1%,?,?,?,22µM*,17µM*,-2%,-18%
COc1cccc(CC(=O)N2CC(Oc3ccc(-c4noc(-c5ccncc5)n4)cc3)C2)c1,i,i,13µM*,?,7.9µM*,3.1µM*,4.3µM*,-21%,3.4µM*
O=[S+]([O-])(c1ccccc1)N1Cc2ccccc2CC2(CCCN2Cc2ccncc2)C1 (configuration not stated),.,i,?,-28%,.,.,.,.,.
CSc1ccc(-c2cccc(CN3CCC(NC(=O)c4cccc(Cl)c4)CC3)c2)cc1,.,.,-15%,-15%,.,.,.,.,.
O=C(CCn1cncn1)N1CCOc2c(O)cc(-c3cccc(Cl)c3)cc2C1,i,i,?,?,7%,.,.,.,.
O=c1c2nc(Nc3ccccc3)ccc2ncn1-c1cccnc1,.,1%[88.5 µM],.,.,.,.,.,.,.
CC(C)c1nc2c(c(-c3ccc(O)cc3)n1)CN(Cc1ccsc1)CC2,i,i,?,?,-13%,.,.,.,.
O=C(CC(c1ccc(F)cc1)c1cn(Cc2ccccc2)c2ccc([N+](=O)[O-])cc12)N1CCOCC1 (configuration not stated),i,0%,?,?,10µM*,24µM*,24µM*,0%,19µM*
